# Inconclusive results are not listed. A call without a number means that no potency is given here. Active and inactive are the calls of the source. The call rests on the fitted dose curve; in most records, active means well fitted inhibition curve with a large enough effect; inconclusive means small, poorly fitted or top-dose-only effect; inactive means no such curve, though single readings can be large or run the other way.
# How the values were obtained:
# [1] = tested on: Zika virus NS2B-NS3 protease (linked construct); test: Primary screen NINDS Rhodamine qHTS for Zika virus inhibitors (AID 1347160); conditions: purified NS2B-NS3 protease, Rhodamine110 substrate fluorescence; series mostly up to 33.1 µM; further: nearly all actives have a fitted effect of over 55% in size
# Outline: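 Percent inhibition, normalized to uninhibited and enzyme-free controls, is fitted to a 4-parameter Hill equation. Fluorescence change comes from a 15-min cleavage of 1.5 microM bis-peptide Rhodamine110 substrate by 25 nM linked NS2B-NS3 at room temperature.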
# [2] = tested on: Zika virus NS2B-NS3 protease (unlinked complex); test: Primary screen GU Rhodamine qHTS for Zika virus inhibitors: Unlinked NS2B-NS3 protease assay (AID 1347159); conditions: Recombinant ZIKV NS2B-NS3 protease, Rhodamine110 substrate fluorescence; series mostly up to 107 µM; further: nearly all actives have a fitted effect of over 60% in size
# Outline: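 Compounds, tested up to 114 microM, were incubated for 15 minutes with 25 nM unlinked NS2B-NS3 protease at pH 8.0. Cleavage of 1.5 microM Rhodamine110 substrate was then followed by fluorescence for 15 minutes.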
SMILES,Potency [1],Potency [2]
Cc1ccc2nc(NC(=O)CSc3nc4c(c(=O)n3-c3ccc(F)cc3)SCC4)sc2c1,inactive,–
CC(=O)/C=C/C1(O)C(C)(C)CC(O)CC1(C)O (stereo not drawn),inactive,inactive
CC(C)N(CCCNC(=O)Nc1ccc(C(C)(C)C)cc1)C[C@H]1O[C@@H](n2ccc3c(N)ncnc32)[C@H](O)[C@@H]1O,inactive,inactive
CC1C2=CC(=O)OC2(O)CC2C1C(O)CC1C(C)(CO)CCCC21C (stereo not drawn),inactive,inactive
C/C=C1/[C@H](O[C@@H]2O[C@H](CO)[C@@H](O)[C@H](O)[C@H]2O)OC=C2C(=O)O[C@@H]3C[C@@H](C(C)CO)[C@H](COC(=O)C[C@H]21)[C@H]3C (stereo partly drawn),inactive,inactive
COc1ccc(C(=O)NCc2cc(C(C)C)no2)cc1OC1CCN(C)CC1,inactive,inactive
CN[C@H](CNC(=O)N1CCC[C@@H]([C@@H](OCCNC(=O)OC)c2cccc(Cl)c2)C1)C[C@H]1CCCOC1,inactive,inactive

# From PubChem BioAssay (NCATS)
